Unmarked numbers belong to inactive results. Records with an inconclusive call do not appear. The source made the active and inactive calls. Unless noted, calls come from the whole dose curve; as a rule, active = well fitted curve in either direction with a large enough effect (not every such curve was filed as active); inconclusive = small, poorly fitted or top-dose-only effect, or another doubt; inactive = flat fitted curve, though single readings scatter. Bounds are passed on as bounds.

The target of assay [1] is Lysosomal acid glucosylceramidase (Homo sapiens) (UniProt P04062). Briefly: Glucocerebrosidase-p2 (AID 348; in the data active = potency below about 10 µM; note: potency is the fitted concentration of half-maximal effect). Particulars: purified GBA, blue fluorogenic substrate, 40 min. The gist of the method: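 Compounds titrated from 0.6 nM upwards against 0.2 nM enzyme in pH 5.9 citric acid/KH2PO4, taurocholate, tween-20; blue fluorogenic substrate 80 uM, 40 min room temperature, stopped and read Ex 365/Em 440 for AC50.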
Chain of Lysosomal acid glucosylceramidase (Homo sapiens) (P04062 whole entry, looked up): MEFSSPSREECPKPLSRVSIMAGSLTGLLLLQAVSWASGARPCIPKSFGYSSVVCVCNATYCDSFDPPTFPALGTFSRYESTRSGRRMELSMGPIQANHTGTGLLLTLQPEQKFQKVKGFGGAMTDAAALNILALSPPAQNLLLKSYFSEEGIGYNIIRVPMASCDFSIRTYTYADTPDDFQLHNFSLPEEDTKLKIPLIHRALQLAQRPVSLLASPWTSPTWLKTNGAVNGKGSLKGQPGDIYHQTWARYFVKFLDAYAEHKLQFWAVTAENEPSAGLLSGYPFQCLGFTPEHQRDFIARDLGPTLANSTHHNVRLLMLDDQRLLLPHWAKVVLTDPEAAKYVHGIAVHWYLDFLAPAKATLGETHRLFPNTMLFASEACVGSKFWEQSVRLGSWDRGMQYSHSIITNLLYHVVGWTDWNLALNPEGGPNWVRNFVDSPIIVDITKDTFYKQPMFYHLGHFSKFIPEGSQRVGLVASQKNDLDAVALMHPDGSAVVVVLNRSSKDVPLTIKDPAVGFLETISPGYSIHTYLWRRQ

A short description of assay [2]: AP1 Signaling Pathway (AID 357). Note: % is set by controls: 0 for no effect and ±100 for the full control effect. The note with it: ME-180 AP-1-bla reporter, EGF-induced, beta-lactamase ratio, 5 h; at 7.69 µM (top of the series) unless noted. The gist of the method: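 AP-1-bla ME-180 cells with beta-lactamase reporter under AP-1 response element, stimulated with EC50 EGF; compounds titrated, 5 hours at 37 degrees Celsius. CCF4 read at 460/530 nm ratio; positive and negative modulators judged by AC50.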

For assay [3], the target named is Cytochrome P450 1A2 (Homo sapiens) (UniProt P05177). Put plainly: p450-cyp1a2 (AID 410; calls by dose curve; note: potency is the fitted concentration of half-maximal effect;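 for activity change, negative = inhibition: -100% = full effect of reference inhibitor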). The note with it: recombinant CYP1A2, luciferin-ME demethylation, luminescence; series mostly up to 11.4 µM. The gist of the method: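 Luminescent readout of luciferin formed from Luciferin-ME by human CYP1A2; data normalized against complete inhibition by 57 uM furafylline. Enzyme 20nM, substrate 100uM at Km, 100mM KPO4 buffer, 60 min reaction at room temperature.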
Chain of Cytochrome P450 1A2 (Homo sapiens) (P05177 whole entry, looked up): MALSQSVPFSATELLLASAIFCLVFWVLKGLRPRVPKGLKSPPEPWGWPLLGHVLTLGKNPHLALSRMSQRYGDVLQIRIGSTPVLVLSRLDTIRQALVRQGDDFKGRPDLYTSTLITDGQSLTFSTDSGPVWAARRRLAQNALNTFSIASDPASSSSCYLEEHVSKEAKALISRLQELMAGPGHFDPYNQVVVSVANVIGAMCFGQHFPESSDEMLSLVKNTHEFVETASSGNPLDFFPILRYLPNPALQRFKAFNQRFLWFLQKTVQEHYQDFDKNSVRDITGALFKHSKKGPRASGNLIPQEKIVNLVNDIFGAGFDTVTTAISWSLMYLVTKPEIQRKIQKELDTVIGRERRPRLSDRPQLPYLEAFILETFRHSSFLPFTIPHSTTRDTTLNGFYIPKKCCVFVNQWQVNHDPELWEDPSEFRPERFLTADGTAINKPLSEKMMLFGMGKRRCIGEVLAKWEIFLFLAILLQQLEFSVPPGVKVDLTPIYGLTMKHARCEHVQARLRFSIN

Assay [4] can be described thus: NFAT Signaling Pathway (AID 444).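 Note: carbachol stimulus at about its EC50 of 1 µM final; % is set by controls: 0 for no effect and ±100 for the full control effect.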 Particulars: Jurkat NFAT-bla M1, carbachol, beta-lactamase ratio, 5 h; at 7.69 µM (top of the series) unless noted. The gist of the method: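 Jurkat cells carrying an NFAT-driven β-lactamase reporter and co-transfected muscarinic M1 receptor were treated with compound plus carbachol (1 uM final, an EC50 level) for 5 h at 37 °C. CCF4 loading followed for 1 h at RT; 460/530 nm ratio gave %activity.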

A short description of assay [5]: Stat Signaling Pathway (AID 446).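 Note: ME-180 cervical cancer cells given 40 pM IL-6 alongside compound; SIE-controlled beta-lactamase reporter measured as 460/530 nm FRET emission ratio; % is set by controls: 0 for no effect and ±100 for the full control effect.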 The note with it: ME-180 SIE beta-lactamase reporter, IL-6 stimulated, 5 h; at 7.69 µM (top of the series) unless noted. The gist of the method:
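Reporter line: ME-180 cervical carcinoma, SIE-beta-lactamase. Treatment: compound with 40 pM IL-6, 5 hrs, 37 C, in low-serum OPTI-MEM with 10 mM HEPES pH 7.3. Detection: 460/530 nm fluorescence.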

Assay [6] has as its target Glucocorticoid receptor (Homo sapiens) (UniProt P04150). Put plainly: GR-GFP Redistribution (AID 450;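 active = compounds whose dose series gives a full or clear partial fitted curve of increased nuclear translocation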; note: potency is the fitted concentration of half-maximal effect). The note with it: U2OS GR-GFP nuclear translocation, laser cytometry, 2 h.
For assay [7] the target is unchanged. Put plainly: GR-EFC Redistribution (AID 451; calls by dose curve; note: potency is the fitted concentration of half-maximal effect). Particulars: CHO-K1 GR-EFC translocation, beta-gal luminescence, 2 h. The gist of the method: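 CHO-K1 cells stably expressing nuclear-localized β-gal enzyme acceptor and GR fused C-terminally to the enzyme donor fragment; ligand-driven nuclear translocation restores β-gal by complementation. Compounds titrated up to 46 uM final, 2 h at 37 °C; luminescence read.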

Assay [8] deals with Mitogen-activated protein kinase 10 (Mus musculus) (UniProt Q61831). Briefly: JNK3 AlphaScreen Assay (AID 530).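 Note: kinase came from lysate of stimulated human HepG2 cells; signal reports phosphorylation of biotinylated GST-cJun 1-79 at Ser73 with 10 µM ATP; % is set by controls: 0 for no effect and ±100 for the full control effect.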 Particulars: JNK3 lysate, c-Jun phosphorylation; series mostly up to 11.4 µM. The gist of the method: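 Inhibitors reduce antibody binding to phosphorylated biotin-cJun, lowering AlphaScreen luminescence. Lysates from HepG2 cells pre-activated by IL-1beta plus TNF-alpha supplied JNK3; compounds were titrated.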

In assay [9] the target is 3',5'-cyclic-AMP phosphodiesterase 4B (Homo sapiens) (UniProt Q07343). Put plainly: qHTS Assay for Inhibitors of PDE-IV (AID 607; active = well fitted activation curve with a large enough effect in the main read-out, with a control signal flat, not every such curve was filed as active; note: % of control where 0% means no effect). The note with it: HEK293 ACTOne CNG channel cells, membrane potential fluorescence; series mostly up to 22.9 µM. The gist of the method:
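Cell-based read-out of cAMP via a modified cyclic nucleotide-gated channel and membrane potential dye (535/590 nm) in HEK293 cells expressing PDE4 endogenously. Compounds tested up to 22.9 uM final; 100 uM RO 20-1724 reference.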
A general note: Quantitative high-throughput screening tests each substance at several concentrations.

Assay [10] deals with Cytochrome P450 2C9 (Homo sapiens) (UniProt P11712). Briefly: qHTS Assay for Inhibitors and Substrates of Cytochrome P450 2C9 (AID 883; active = well fitted curve in the direction sought with a large enough effect; an effect the other way counts as inactive or inconclusive; note: nearly all actives have a fitted effect of over 60% in size; note: potency is the fitted concentration of half-maximal effect). The note with it: recombinant CYP2C9, luciferin-H luminescence, 60 min; series mostly up to 11.4 µM. The gist of the method:
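A luminogenic readout tracked human CYP2C9 (10nM) converting deoxyluciferin (100uM, at KM) in 25mM KPO4 during 60 min at 37C with regenerated NADPH. Values normalized to 57uM sulphaphenazole as complete inhibition.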

Assay [11] concerns the target Cytochrome P450 3A4 (Homo sapiens) (UniProt P08684). Briefly: qHTS Assay for Inhibitors and Substrates of Cytochrome P450 3A4 (AID 884; active = well fitted curve in the direction sought with a large enough effect; an effect the other way counts as inactive or inconclusive; note: potency is the fitted concentration of half-maximal effect; nearly all actives have a fitted effect of over 50% in size). The note with it: recombinant CYP3A4, Luciferin-PPXE luminescence; series mostly up to 57.1 µM. The gist of the method: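 20 nM human CYP3A4 with 25 uM Luciferin-PPXE (at KM) in 200 mM KPO4, preincubated 10 min with compound; NADPH regeneration started a 60 min RT reaction. Luciferin detected by luminescence, normalized to 57 uM ketoconazole as full inhibition.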

Assay [12] shares this target. Put plainly: qHTS Assay for Activators of Cytochrome P450 3A4 (AID 885; active = well fitted curve in the direction sought with a large enough effect; an effect the other way counts as inactive or inconclusive; note: nearly all actives have a fitted effect of over 65% in size). The note with it: recombinant CYP3A4, Luciferin-PPXE luminescence, 60 min; series mostly up to 11.4 µM. The gist of the method: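 Signal was normalized against complete inhibition by 57 uM ketoconazole. The reaction used 20nM CYP3A4 with 25uM Luciferin-PPXE, 10-min compound preincubation and a 60-min NADPH-supported step at RT.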

For assay [13], the target named is Cytochrome P450 2D6 (Homo sapiens) (UniProt P10635). Put plainly: qHTS Assay for Inhibitors and Substrates of Cytochrome P450 2D6 (AID 891; active = well fitted curve in the direction sought with a large enough effect; an effect the other way counts as inactive or inconclusive; note: potency is the fitted concentration of half-maximal effect; nearly all actives have a fitted effect of over 60% in size). The note with it: recombinant CYP2D6, luciferin-ME EGE luminescence; series mostly up to 11.4 µM. The gist of the method: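 Human CYP2D6 (5 nM) with 30 uM Luciferin-ME EGE (at Km) in 100 mM KPO4, compound preincubated 10 min, then NADPH regeneration system for 60 min at room temperature. Luciferin read by luminescence; normalized to 1.43 uM quinidine.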
Chain of Cytochrome P450 2D6 (Homo sapiens) (P10635 whole entry, looked up): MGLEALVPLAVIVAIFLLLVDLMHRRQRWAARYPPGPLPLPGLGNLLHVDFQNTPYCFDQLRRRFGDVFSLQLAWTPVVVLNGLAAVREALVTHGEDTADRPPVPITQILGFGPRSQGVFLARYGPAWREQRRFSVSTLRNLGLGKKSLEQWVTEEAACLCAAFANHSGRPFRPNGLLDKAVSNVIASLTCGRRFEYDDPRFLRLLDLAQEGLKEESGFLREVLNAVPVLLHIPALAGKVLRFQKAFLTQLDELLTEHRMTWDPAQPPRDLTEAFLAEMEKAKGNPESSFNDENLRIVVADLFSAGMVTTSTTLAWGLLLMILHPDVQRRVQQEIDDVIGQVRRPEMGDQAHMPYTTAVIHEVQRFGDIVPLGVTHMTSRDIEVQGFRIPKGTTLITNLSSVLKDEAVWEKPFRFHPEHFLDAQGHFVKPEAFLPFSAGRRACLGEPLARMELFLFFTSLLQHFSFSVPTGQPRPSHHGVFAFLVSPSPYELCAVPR

Assay [14] deals with Cytochrome P450 2C19 (Homo sapiens) (UniProt P33261). Briefly: qHTS Assay for Inhibitors and Substrates of Cytochrome P450 2C19 (AID 899; active = well fitted curve in the direction sought with a large enough effect; an effect the other way counts as inactive or inconclusive; note: potency is the fitted concentration of half-maximal effect; nearly all actives have a fitted effect of over 60% in size). The note with it: recombinant CYP2C19, luciferin-H EGE luminescence; series mostly up to 11.4 µM. The gist of the method: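 NADPH-dependent conversion of Luciferin-H EGE (10uM, at KM) by 5nM enzyme in 50mM KPO4, 60 min at 37C following 10 min compound preincubation. Stopped with luciferin detection buffer; luminescence read after 20 min.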
Chain of Cytochrome P450 2C19 (Homo sapiens) (P33261 whole entry, looked up): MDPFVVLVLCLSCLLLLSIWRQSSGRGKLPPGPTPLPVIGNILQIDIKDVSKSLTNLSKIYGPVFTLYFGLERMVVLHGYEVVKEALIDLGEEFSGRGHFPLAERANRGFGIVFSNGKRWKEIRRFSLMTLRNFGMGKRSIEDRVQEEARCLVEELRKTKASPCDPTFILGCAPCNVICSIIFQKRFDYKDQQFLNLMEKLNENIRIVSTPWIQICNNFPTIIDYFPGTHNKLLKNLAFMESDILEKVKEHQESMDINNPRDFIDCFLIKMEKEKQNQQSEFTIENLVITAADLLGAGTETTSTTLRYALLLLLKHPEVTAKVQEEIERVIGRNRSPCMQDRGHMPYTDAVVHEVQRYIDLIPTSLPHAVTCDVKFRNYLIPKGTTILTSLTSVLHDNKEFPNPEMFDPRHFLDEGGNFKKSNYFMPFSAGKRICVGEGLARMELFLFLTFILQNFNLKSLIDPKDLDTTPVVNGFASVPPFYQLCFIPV

Chain of 3',5'-cyclic-AMP phosphodiesterase 4B (Homo sapiens) (Q07343 whole entry, looked up): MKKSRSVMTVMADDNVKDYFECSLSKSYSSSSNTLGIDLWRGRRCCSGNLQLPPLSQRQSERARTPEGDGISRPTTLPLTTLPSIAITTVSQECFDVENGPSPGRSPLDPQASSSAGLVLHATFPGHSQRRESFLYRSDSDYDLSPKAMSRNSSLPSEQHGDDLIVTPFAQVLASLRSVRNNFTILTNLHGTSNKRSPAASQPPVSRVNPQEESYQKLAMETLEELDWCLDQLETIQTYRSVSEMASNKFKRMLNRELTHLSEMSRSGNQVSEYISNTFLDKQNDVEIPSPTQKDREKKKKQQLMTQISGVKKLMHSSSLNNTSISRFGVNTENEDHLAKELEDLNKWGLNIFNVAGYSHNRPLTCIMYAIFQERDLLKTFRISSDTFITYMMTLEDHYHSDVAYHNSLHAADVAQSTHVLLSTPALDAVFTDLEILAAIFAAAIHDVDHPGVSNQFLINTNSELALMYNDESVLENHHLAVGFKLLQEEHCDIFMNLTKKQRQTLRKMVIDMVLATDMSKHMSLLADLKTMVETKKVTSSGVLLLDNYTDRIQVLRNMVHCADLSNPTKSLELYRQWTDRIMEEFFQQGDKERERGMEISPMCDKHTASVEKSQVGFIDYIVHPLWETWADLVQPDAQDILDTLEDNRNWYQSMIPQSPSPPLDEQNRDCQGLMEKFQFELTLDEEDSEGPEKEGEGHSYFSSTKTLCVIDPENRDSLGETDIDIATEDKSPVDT
Chain of Glucocorticoid receptor (Homo sapiens) (P04150 whole entry, looked up, the tested form may be a part): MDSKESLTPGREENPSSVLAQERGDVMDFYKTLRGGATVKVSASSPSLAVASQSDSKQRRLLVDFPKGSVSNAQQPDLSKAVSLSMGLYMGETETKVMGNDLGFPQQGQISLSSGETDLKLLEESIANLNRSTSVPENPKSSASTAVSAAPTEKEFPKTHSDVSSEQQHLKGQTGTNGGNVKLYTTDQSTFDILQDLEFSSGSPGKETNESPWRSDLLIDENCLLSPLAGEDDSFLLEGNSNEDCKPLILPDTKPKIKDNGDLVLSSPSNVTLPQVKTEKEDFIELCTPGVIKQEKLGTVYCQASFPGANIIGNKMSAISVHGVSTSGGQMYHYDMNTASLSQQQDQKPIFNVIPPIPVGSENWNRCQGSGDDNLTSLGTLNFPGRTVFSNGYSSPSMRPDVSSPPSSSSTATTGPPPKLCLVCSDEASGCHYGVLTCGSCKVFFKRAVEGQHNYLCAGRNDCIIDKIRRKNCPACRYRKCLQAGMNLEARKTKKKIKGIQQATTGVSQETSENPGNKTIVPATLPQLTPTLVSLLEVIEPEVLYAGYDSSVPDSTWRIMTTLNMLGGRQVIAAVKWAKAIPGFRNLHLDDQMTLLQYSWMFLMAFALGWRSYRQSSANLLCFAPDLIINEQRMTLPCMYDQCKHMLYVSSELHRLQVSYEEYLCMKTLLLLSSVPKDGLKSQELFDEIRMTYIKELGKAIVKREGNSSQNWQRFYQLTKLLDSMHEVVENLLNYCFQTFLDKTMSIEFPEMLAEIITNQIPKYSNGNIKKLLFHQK
Chain of Cytochrome P450 2C9 (Homo sapiens) (P11712 whole entry, looked up): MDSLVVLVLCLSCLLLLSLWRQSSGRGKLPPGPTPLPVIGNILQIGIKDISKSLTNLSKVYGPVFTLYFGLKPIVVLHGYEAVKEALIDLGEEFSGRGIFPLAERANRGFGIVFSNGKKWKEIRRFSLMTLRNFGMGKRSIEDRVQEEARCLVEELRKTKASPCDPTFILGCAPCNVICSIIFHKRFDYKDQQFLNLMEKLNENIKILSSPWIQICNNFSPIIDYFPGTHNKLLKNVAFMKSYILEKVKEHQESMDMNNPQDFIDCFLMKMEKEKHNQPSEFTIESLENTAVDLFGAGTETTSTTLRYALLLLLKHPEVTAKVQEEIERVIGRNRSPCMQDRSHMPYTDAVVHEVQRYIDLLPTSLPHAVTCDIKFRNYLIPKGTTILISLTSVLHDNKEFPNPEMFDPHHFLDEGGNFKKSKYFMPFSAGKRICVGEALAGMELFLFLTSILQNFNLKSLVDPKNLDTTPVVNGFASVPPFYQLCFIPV
Chain of Cytochrome P450 3A4 (Homo sapiens) (P08684 whole entry, looked up): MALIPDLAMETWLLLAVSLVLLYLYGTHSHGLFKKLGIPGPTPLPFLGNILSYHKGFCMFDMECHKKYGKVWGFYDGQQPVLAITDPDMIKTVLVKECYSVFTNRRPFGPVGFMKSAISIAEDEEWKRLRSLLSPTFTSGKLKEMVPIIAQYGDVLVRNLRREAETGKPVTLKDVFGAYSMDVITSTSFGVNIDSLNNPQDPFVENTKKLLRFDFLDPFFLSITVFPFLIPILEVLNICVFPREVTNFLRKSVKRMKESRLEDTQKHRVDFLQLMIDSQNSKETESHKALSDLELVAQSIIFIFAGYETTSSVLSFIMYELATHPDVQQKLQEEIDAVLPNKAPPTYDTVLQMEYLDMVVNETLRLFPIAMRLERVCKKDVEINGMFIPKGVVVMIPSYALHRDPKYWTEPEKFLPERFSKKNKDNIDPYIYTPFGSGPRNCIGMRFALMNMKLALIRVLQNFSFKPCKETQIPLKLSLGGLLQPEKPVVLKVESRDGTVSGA

With `CC1=C(CC[C@H](C)CO)O[C@@H]2C[C@@H]3[C@H]4CC[C@H]5C[C@@H](O)CC[C@]5(C)[C@@H]4CC(=O)[C@@]3(C)[C@@H]12`, the Potency is more than 11.4 µM in [1], more than 46 µM in assay [6] and more than 9.22 µM in assay [7]. For the same compound, the activity change, negative = inhibition in assay [2] is 12.3%; in assay [3], -21.1% [at 2.29 µM]; in assay [4] it was -4.84%. Further, the activity, negative = inhibition in assay [5] was -18.7%. For the same compound, the Potency entry in [8] and in assay [9] was “inactive” in each case.
Regarding `CC1=CC(C)(C)Nc2ccc(CSc3ccccc3)cc21`, the Potency in assay [1] is more than 11.4 µM; in assay [3], 0.501 µM (active); in [6] it was more than 46 µM; in assay [7], more than 9.22 µM; in assay [10] it was 0.199 µM (active); in assay [11], 3.98 µM (active). Also, the Potency in assay [13] is 0.631 µM (active); in assay [14] it was 0.316 µM (active). Besides, the activity change, negative = inhibition in assay [2] is 3.94%; in assay [4], -4.82%. Also, in [5], the activity, negative = inhibition is -11.8%. In addition, the Potency entry in [8], in [9] and in assay [12] was “inactive” in each case.
On to `NNC(=O)Cc1cccnc1`, for which the Potency was more than 11.4 µM in assay [1]; 0.631 µM (active) in assay [3]; more than 46 µM in [6]; more than 9.22 µM in assay [7]; 3.16 µM (active) in assay [11]. Moreover, the activity change, negative = inhibition in assay [2] was -8.16%; in assay [4], 7.3%. Further, in assay [5], the activity, negative = inhibition is 3.84%. In addition, the Potency entry in [8], in assay [9], in assay [10] and in assay [12] was “inactive” in each case.
With `Cc1c(Cl)c(S(N)(=O)=O)cc2c1=NC=NS=2(=O)O`, the Potency was more than 11.4 µM in [1], more than 46 µM in assay [6] and more than 9.22 µM in assay [7]. Further, the activity change, negative = inhibition is -1% in assay [2], -9.6% [at 2.29 µM] in assay [3] and 4.9% in [4]. For the same compound, in assay [5], the activity, negative = inhibition is 1.77%. Besides, the Potency result in assay [8], in [9] and in assay [10] was “inactive” throughout.
For `CC(CCN)(CCN)[N+](=O)[O-]`, the values for the Potency in assay [1], in assay [6] and in assay [7] were more than 11.4 µM, more than 46 µM and more than 9.22 µM, respectively. Besides, the activity change, negative = inhibition in assay [2] was 10.4%; in assay [4] it was 9.23%. Further, the Potency result in assay [3], in [8] and in assay [9] was “inactive” throughout. Besides, the activity, negative = inhibition in assay [5] is 5.23%.
For `Cc1ccc(NC(=O)c2ccccc2C(=O)O)cc1C`, the Potency in assay [1] is more than 11.4 µM; in assay [3], 3.98 µM (active); in [6], more than 46 µM; in assay [7] it was more than 9.22 µM. Besides, the activity change, negative = inhibition in assay [2] is -1.74%; in assay [4], -27.9%. In addition, the activity, negative = inhibition in assay [5] was -5.42%. The Potency entry in assay [8] and in assay [9] was “inactive” in each case.
On to `Cc1[nH]c2ccccc2c1-c1cc(-c2cc(-c3c(C)[nH]c4ccccc34)on2)no1`, for which the Potency was more than 11.4 µM in [1], 0.398 µM (active) in [3], more than 46 µM in assay [6] and more than 9.22 µM in assay [7]. The activity change, negative = inhibition was 5.07% in assay [2] and -7.58% in assay [4]. In addition, the activity, negative = inhibition in assay [5] is -1.93%. The Potency result in assay [8], in assay [9] and in [10] was “inactive” throughout.

Source of the values: PubChem BioAssay (NCATS).
